# Measurements taken from PMC7862700, “An all-to-all approach to the identification of sequence-specific readers for epigenetic DNA modifications on cytosine”.
# Assays:
# Assay in all cases: DAPPL (digital affinity profiling via proximity ligation, sequencing); 10 mM Tris-HCl pH 7.5, 50 mM NaCl, 1 mM DTT, 4% glycerol, room temperature, 30 min; GST-TFs on glutathione beads, 16-mer random dsDNA library, 0.1% formaldehyde crosslink after washing; high values mean tight binding
# FLI1 = target: T1, FLI1 (Homo sapiens, UniProt Q01543 1-452); conditions: protein: recombinant; tags: N-terminal GST; dsDNA, one strand shown
# T1 sequence: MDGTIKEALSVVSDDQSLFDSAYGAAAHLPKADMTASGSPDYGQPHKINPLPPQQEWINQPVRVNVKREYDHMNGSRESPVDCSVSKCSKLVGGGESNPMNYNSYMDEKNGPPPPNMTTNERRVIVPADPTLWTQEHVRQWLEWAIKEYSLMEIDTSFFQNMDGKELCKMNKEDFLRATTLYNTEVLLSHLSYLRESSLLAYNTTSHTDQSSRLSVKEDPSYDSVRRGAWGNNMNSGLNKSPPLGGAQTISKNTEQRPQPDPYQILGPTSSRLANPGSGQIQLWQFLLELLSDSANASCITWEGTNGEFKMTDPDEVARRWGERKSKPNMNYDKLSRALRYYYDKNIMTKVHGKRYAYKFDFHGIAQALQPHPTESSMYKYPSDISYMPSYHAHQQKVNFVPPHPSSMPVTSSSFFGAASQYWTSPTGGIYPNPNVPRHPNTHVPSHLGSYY
# In short: (§1)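 Human transcription factors were made in yeast as GST fusions, captured on glutathione beads and barcoded with DNA. With a tag-only sample included, the pool was incubated with 200 nmole of a random double-stranded 16-mer DNA library in Tris/NaCl/DTT/glycerol buffer at room temperature for 30 min, then crosslinked with 0.1% formaldehyde after washing, ligated by proximity, amplified and sequenced. For binding signal, each hexamer's read frequency for a factor is divided by its frequency for the tag-only sample.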
# ELK1 = target: T2, ELK1 (Homo sapiens, UniProt P19419 1-428); conditions: protein: recombinant; tags: N-terminal GST; dsDNA, one strand shown
# T2 sequence: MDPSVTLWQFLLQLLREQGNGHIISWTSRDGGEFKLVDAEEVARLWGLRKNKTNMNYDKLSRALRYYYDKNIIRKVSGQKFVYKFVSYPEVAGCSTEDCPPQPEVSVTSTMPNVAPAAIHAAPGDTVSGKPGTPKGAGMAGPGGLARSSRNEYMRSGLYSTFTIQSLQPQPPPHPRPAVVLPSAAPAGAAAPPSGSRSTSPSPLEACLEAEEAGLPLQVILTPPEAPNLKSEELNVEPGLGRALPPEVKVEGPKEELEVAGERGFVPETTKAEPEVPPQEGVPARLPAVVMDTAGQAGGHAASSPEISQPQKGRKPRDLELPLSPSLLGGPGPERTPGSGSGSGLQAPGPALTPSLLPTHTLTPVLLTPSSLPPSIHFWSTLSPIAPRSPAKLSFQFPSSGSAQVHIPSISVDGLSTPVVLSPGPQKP
# In short: as §1
# GABPA = target: T3, GABPA (Homo sapiens, UniProt Q06546 1-454); conditions: protein: recombinant; tags: N-terminal GST; dsDNA, one strand shown
# T3 sequence: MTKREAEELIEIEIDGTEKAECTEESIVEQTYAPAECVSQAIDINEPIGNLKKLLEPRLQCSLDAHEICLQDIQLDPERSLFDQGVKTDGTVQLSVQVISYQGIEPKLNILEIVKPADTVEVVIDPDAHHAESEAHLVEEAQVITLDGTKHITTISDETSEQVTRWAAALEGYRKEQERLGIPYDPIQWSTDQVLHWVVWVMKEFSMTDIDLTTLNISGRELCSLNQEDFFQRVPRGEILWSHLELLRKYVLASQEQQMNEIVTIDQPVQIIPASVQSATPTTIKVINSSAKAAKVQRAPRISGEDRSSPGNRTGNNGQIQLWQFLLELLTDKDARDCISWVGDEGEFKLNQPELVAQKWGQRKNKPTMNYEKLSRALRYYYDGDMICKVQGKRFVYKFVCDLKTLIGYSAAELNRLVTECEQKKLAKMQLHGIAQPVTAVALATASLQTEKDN
# In short: as §1
# ERG = target: T4, ERG (Homo sapiens, UniProt P11308 1-479); conditions: protein: recombinant; tags: N-terminal GST; dsDNA, one strand shown
# T4 sequence: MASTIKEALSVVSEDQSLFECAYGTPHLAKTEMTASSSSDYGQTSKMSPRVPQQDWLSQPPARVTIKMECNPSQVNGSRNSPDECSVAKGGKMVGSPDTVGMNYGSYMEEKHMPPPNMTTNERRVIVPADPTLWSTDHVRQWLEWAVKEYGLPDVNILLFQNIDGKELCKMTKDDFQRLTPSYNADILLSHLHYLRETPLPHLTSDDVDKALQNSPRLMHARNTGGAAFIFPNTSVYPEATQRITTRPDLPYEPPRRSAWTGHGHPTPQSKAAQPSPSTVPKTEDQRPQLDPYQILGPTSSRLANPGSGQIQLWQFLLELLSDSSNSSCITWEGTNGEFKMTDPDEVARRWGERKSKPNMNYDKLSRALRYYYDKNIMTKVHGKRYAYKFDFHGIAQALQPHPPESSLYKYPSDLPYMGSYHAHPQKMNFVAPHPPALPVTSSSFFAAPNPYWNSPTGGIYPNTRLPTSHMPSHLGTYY
# In short: as §1
# ELF1 = ELF1 (Homo sapiens, UniProt P32519 1-619); conditions: protein: recombinant; tags: N-terminal GST; dsDNA, one strand shown
# In short: as §1
# EHF = target: T5, EHF (Homo sapiens, UniProt Q9NZC4 1-300); conditions: protein: recombinant; tags: N-terminal GST; dsDNA, one strand shown
# T5 sequence: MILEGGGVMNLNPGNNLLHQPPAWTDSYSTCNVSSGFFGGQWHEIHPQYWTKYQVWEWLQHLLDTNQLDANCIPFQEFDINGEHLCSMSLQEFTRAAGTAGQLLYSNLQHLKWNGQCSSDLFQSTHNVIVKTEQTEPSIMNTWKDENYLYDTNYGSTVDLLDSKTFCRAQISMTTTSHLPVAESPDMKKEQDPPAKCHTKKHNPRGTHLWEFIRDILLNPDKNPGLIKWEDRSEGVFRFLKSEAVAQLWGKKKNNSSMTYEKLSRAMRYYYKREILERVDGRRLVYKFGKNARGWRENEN
# In short: as §1
# SPIB = SPIB (Homo sapiens, UniProt Q01892 1-262); conditions: protein: recombinant; tags: N-terminal GST; dsDNA, one strand shown
# In short: as §1
# FEV = target: T6, FEV (Homo sapiens, UniProt Q99581 1-238); conditions: protein: recombinant; tags: N-terminal GST; dsDNA, one strand shown
# T6 sequence: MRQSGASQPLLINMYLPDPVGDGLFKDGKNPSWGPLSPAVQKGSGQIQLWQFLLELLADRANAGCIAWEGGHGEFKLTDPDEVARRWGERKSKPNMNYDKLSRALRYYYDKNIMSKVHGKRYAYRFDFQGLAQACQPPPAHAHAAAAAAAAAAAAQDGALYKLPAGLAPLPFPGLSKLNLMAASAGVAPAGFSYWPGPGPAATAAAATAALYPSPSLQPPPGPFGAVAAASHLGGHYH
# In short: as §1
# ETV5 = ETV5 (Homo sapiens, UniProt P41161 1-510); conditions: protein: recombinant; tags: N-terminal GST; dsDNA, one strand shown
# In short: as §1
# HSF1 = HSF1 (Homo sapiens, UniProt Q00613 1-529); conditions: protein: recombinant; tags: N-terminal GST; chain copies: 3; dsDNA, one strand shown
# In short: as §1
# SPIC = target: T7, SPIC (Homo sapiens, UniProt Q8N5J4 1-248); conditions: protein: recombinant; tags: N-terminal GST; dsDNA, one strand shown
# T7 sequence: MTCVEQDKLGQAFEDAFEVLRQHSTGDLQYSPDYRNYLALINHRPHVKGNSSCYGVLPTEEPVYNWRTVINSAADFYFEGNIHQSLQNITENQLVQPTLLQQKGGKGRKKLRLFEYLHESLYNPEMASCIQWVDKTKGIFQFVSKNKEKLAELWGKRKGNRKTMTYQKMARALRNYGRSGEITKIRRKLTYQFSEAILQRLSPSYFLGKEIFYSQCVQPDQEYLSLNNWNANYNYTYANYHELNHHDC
# In short: as §1
# ELF4 = ELF4 (Homo sapiens, UniProt Q99607 1-663); conditions: protein: recombinant; tags: N-terminal GST; dsDNA, one strand shown
# In short: as §1
# ELK4 = target: T8, ELK4 (Homo sapiens, UniProt P28324-2 1-405); conditions: protein: recombinant; tags: N-terminal GST; dsDNA, one strand shown
# T8 sequence: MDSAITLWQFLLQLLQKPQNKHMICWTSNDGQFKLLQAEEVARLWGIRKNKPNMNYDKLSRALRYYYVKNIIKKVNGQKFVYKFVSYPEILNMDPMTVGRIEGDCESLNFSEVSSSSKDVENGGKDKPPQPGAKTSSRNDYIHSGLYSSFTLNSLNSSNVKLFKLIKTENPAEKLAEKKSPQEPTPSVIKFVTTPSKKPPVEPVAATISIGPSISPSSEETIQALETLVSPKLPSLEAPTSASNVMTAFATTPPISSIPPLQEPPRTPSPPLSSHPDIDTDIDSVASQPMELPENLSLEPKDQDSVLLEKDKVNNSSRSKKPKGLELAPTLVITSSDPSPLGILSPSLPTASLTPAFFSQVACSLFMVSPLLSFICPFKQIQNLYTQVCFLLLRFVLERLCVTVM
# In short: as §1
# ETV2 = target: T9, ETV2 (Homo sapiens, UniProt O00321 1-342); conditions: protein: recombinant; tags: N-terminal GST; dsDNA, one strand shown
# T9 sequence: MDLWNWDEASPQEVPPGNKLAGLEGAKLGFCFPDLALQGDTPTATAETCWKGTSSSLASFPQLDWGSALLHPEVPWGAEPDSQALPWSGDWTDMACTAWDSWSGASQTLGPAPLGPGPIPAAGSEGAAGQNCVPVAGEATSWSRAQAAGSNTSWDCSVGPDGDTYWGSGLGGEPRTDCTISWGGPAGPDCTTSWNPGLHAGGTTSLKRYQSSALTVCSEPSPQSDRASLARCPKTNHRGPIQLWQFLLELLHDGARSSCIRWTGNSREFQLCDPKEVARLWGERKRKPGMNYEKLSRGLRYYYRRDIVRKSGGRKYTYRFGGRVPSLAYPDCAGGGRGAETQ
# In short: as §1
# ELF3 = target: T10, ELF3 (Homo sapiens, UniProt P78545 1-371); conditions: protein: recombinant; tags: N-terminal GST; dsDNA, one strand shown
# T10 sequence: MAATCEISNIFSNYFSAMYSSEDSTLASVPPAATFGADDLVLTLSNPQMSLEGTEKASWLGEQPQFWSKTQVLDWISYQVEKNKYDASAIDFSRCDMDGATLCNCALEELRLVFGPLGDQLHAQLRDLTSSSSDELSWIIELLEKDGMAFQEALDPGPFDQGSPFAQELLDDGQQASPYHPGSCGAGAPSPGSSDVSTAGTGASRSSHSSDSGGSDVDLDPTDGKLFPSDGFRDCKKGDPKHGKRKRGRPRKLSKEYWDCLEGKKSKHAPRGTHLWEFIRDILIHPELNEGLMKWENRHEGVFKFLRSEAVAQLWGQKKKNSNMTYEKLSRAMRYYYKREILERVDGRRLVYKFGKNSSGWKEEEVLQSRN
# In short: as §1
# CRX = CRX (Homo sapiens, UniProt O43186 1-299); conditions: protein: recombinant; tags: N-terminal GST; dsDNA, one strand shown
# In short: as §1
# ETV1 = ETV1 (Homo sapiens, UniProt P50549 1-477); conditions: protein: recombinant; tags: N-terminal GST; dsDNA, one strand shown
# In short: as §1
# ELF1, sequence (P32519 whole entry): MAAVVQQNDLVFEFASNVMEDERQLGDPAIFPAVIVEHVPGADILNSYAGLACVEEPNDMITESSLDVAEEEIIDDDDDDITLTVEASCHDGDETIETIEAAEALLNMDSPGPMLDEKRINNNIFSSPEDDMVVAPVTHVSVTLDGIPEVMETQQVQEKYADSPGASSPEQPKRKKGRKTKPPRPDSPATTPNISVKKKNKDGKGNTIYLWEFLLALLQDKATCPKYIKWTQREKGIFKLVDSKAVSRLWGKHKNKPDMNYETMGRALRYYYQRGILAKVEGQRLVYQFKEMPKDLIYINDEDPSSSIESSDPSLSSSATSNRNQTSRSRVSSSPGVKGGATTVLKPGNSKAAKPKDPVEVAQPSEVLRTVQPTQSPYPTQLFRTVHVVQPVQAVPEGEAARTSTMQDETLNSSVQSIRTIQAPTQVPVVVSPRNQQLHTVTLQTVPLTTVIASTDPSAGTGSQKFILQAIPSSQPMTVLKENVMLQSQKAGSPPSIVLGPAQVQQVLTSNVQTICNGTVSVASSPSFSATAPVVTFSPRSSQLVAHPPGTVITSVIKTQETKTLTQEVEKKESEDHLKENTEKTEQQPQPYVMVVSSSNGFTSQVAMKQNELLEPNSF
# HSF1, sequence (Q00613 whole entry): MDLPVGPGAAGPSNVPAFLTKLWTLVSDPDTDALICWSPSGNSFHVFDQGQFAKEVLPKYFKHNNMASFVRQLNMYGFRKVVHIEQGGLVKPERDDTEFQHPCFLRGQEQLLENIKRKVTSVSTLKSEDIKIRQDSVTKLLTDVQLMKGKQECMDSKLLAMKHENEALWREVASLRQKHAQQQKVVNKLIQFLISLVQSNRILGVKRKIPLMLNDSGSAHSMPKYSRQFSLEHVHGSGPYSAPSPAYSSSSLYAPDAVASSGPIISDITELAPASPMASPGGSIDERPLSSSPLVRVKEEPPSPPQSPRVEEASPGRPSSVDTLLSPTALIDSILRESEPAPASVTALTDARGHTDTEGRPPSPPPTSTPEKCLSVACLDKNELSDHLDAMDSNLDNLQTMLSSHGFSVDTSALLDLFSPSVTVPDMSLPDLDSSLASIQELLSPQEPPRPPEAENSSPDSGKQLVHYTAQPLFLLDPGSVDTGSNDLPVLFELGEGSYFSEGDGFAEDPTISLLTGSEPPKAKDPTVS
# ETV1, sequence (P50549 whole entry): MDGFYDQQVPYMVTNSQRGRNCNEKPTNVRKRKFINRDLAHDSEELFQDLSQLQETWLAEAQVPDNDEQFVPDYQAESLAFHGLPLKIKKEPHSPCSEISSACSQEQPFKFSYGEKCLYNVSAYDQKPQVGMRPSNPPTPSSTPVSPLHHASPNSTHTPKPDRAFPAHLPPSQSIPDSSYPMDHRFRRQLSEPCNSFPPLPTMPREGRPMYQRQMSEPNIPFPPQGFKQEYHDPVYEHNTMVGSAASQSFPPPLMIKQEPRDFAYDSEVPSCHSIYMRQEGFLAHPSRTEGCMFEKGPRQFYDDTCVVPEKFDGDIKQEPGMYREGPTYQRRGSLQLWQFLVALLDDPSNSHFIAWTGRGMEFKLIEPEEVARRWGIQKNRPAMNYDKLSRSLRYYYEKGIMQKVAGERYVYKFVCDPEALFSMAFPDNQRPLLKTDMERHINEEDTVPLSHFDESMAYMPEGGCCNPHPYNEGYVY
# CRX, sequence (O43186 whole entry): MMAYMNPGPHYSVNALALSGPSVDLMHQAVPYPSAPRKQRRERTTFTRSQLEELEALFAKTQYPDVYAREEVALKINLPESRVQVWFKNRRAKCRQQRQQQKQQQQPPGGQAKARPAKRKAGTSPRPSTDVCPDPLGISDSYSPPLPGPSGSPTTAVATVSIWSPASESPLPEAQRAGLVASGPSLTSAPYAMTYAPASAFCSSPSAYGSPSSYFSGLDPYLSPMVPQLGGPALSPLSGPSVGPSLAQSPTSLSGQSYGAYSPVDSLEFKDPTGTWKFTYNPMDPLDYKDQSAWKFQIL
# ELF4, sequence (Q99607 whole entry): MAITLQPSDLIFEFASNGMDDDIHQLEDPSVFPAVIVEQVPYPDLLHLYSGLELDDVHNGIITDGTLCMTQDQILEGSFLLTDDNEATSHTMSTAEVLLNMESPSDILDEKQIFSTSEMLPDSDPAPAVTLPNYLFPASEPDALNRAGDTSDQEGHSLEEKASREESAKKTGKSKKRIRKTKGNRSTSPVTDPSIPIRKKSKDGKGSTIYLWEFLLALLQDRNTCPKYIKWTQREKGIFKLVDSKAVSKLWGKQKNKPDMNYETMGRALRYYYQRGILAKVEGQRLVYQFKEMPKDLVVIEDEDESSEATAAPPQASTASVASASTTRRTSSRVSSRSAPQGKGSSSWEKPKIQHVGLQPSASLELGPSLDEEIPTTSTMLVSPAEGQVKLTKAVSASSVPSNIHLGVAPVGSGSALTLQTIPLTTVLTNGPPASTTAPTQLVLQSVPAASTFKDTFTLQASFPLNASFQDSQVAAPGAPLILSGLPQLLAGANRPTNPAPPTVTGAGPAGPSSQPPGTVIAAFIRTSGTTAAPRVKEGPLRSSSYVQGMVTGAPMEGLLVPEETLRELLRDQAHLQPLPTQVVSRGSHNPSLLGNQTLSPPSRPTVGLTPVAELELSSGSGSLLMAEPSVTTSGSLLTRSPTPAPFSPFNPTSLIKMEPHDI
# SPIB, sequence (Q01892 whole entry): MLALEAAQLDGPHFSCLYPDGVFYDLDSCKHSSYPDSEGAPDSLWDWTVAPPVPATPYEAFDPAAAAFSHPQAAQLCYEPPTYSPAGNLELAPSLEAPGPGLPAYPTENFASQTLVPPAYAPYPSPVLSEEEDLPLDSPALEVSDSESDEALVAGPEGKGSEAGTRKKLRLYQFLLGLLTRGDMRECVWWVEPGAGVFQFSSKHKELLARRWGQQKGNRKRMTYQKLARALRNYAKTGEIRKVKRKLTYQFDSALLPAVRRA
# ETV5, sequence (P41161 whole entry): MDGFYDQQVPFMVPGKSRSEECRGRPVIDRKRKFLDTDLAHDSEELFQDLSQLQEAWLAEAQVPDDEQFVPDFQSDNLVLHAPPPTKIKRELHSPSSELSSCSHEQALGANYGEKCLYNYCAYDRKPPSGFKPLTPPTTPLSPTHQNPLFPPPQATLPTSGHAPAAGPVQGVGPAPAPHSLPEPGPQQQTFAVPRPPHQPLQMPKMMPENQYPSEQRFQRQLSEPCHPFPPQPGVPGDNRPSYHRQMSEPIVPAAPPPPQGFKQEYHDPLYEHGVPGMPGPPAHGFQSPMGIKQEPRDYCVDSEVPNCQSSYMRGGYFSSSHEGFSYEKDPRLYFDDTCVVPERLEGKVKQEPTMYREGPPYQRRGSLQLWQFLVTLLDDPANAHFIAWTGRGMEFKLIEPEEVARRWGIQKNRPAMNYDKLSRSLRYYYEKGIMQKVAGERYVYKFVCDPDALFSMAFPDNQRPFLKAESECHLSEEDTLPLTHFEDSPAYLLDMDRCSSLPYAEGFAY
sequence,measurement,setting,value
TATGTG,binding signal,FLI1,"1 fold enrichment (6-mer frequency, TF over GST control)"
same,binding signal,ELK1,"1.08 fold enrichment (6-mer frequency, TF over GST control)"
same,binding signal,GABPA,"1.05 fold enrichment (6-mer frequency, TF over GST control)"
same,binding signal,ERG,"1.06 fold enrichment (6-mer frequency, TF over GST control)"
same,binding signal,ELF1,"1.06 fold enrichment (6-mer frequency, TF over GST control)"
same,binding signal,EHF,"1.07 fold enrichment (6-mer frequency, TF over GST control)"
same,binding signal,SPIB,"1.05 fold enrichment (6-mer frequency, TF over GST control)"
same,binding signal,FEV,"1.08 fold enrichment (6-mer frequency, TF over GST control)"
same,binding signal,ETV5,"1.13 fold enrichment (6-mer frequency, TF over GST control)"
same,binding signal,HSF1,"1.01 fold enrichment (6-mer frequency, TF over GST control)"
same,binding signal,SPIC,"1.22 fold enrichment (6-mer frequency, TF over GST control)"
same,binding signal,ELF4,"1.13 fold enrichment (6-mer frequency, TF over GST control)"
same,binding signal,ELK4,"1.17 fold enrichment (6-mer frequency, TF over GST control)"
same,binding signal,ETV2,"1.06 fold enrichment (6-mer frequency, TF over GST control)"
same,binding signal,ELF3,"1.16 fold enrichment (6-mer frequency, TF over GST control)"
same,binding signal,CRX,"1.09 fold enrichment (6-mer frequency, TF over GST control)"
same,binding signal,ETV1,"1.08 fold enrichment (6-mer frequency, TF over GST control)"
